Measured values: PubChem BioAssay (NCATS)
Records with an inconclusive call do not appear. Where a call stands in place of a potency, no number is given. Values without a mark were called inactive. Calls of active or inactive are those of the source. The call rests on the fitted dose curve; in most records, active means well fitted inhibition curve with a large enough effect; inconclusive means small, poorly fitted or top-dose-only effect; inactive means no such curve, though single readings can be large or run the other way.

Biological target: Calcium and integrin-binding protein 1 (Homo sapiens) (UniProt Q99828)
Assay: Confirmatory qHTS for Identification of Calcium Integrin Binding Protein 1 (CIB1) Competitor (AID 1508617); further: nearly all actives have a fitted effect of over 65% in size
Outline: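 Compounds at up to 114 uM final met 1 uM GST-tagged CIB1 for 15 min at room temperature (HEPES pH 7.4, 5 mM CaCl2). FITC-labelled alphaIIb peptide, 100 nM, added; polarization read after 15 min more.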
Potency means the concentration at half of the fitted maximal effect.

Calcium and integrin-binding protein 1 (Homo sapiens), sequence (Q99828 whole entry, looked up): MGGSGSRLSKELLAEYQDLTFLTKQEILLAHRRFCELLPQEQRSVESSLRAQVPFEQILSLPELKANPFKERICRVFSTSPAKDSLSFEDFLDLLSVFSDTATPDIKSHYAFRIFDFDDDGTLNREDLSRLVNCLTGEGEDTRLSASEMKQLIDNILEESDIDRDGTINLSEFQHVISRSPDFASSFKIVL

SMILES	Potency
NC(=O)C1CCN(c2nc(-c3ccccc3N)cs2)CC1	inactive
O=C(Cc1ccccc1)NC(c1ccco1)c1cc(Cl)c2cccnc2c1O (stereo unspecified)	inactive
Oc1cccc2cc(C3CC3)cnc12	inactive
O=C1CCC2=C1C1(CCCC1)N=C(Nc1nc3ccccc3o1)N2	inactive
C=CCNc1oc(-c2ccc(Cl)cc2)nc1C#N	44.7 µM (active)
O=C1CCCC2=C1C1(CCOCC1)N=C(Nc1nc3ccccc3o1)N2	inactive
